Records with an inconclusive call do not appear. Activity calls are given as the source filed them. Unless noted, calls follow the shape of the dose curve; as a rule, active = well fitted curve in the direction sought with a large enough effect; inconclusive = small, poorly fitted or top-dose-only effect, or another doubt; inactive = no such curve, though single readings can be large; an effect the other way counts as inactive or inconclusive.
Key:
[1] = target: Rap guanine nucleotide exchange factor 3 (Homo sapiens) (UniProt O95398); assay: Confirmatory qHTS for agonist of cAMP-regulated guanine nucleotide exchange factor 3 (EPAC1) (AID 1645881);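 also: EPAC1 catalysed release of BODIPY-GDP from Rap1B seen as fluorescence loss; 100% = effect of cAMP agonist control; nearly all actives have a fitted effect of over 75% in size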
Sequence of Rap guanine nucleotide exchange factor 3 (Homo sapiens) (O95398 whole entry, looked up): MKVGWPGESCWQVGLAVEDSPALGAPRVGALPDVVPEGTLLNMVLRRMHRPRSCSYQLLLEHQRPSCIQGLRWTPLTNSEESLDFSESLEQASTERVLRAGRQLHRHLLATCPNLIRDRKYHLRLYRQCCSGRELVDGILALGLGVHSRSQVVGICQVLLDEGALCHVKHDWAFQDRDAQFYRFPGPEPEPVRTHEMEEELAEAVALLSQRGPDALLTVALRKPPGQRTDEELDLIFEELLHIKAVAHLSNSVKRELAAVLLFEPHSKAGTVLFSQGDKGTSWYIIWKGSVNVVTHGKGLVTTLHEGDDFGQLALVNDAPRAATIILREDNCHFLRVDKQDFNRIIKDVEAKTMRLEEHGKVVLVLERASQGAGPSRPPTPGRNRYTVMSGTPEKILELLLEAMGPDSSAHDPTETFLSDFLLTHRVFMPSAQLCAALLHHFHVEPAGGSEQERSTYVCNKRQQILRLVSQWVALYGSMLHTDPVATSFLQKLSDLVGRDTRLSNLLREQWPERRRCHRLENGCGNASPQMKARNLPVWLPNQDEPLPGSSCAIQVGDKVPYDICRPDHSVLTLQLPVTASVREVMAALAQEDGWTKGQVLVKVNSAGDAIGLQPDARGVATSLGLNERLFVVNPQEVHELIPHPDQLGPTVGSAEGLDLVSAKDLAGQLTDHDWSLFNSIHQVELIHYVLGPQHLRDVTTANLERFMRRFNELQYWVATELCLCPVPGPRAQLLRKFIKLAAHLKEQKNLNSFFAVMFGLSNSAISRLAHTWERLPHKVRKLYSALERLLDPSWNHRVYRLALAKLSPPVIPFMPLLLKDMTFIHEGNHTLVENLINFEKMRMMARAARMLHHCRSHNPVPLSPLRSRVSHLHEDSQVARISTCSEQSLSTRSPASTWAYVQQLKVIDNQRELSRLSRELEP

[2] = target: Rap guanine nucleotide exchange factor 4 (Homo sapiens) (UniProt Q8WZA2); assay: Confirmatory qHTS for agonist of cAMP-regulated guanine nucleotide exchange factor 4 (EPAC2) (AID 1645884);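 also: nucleotide exchange releases bodipy-GDP from Rap1 and this lowers its fluorescence; % is scaled to controls: 0 for no effect and ±100 for the full control effect; nearly all actives have a fitted effect of over 65% in size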
Sequence of Rap guanine nucleotide exchange factor 4 (Homo sapiens) (Q8WZA2 whole entry, looked up): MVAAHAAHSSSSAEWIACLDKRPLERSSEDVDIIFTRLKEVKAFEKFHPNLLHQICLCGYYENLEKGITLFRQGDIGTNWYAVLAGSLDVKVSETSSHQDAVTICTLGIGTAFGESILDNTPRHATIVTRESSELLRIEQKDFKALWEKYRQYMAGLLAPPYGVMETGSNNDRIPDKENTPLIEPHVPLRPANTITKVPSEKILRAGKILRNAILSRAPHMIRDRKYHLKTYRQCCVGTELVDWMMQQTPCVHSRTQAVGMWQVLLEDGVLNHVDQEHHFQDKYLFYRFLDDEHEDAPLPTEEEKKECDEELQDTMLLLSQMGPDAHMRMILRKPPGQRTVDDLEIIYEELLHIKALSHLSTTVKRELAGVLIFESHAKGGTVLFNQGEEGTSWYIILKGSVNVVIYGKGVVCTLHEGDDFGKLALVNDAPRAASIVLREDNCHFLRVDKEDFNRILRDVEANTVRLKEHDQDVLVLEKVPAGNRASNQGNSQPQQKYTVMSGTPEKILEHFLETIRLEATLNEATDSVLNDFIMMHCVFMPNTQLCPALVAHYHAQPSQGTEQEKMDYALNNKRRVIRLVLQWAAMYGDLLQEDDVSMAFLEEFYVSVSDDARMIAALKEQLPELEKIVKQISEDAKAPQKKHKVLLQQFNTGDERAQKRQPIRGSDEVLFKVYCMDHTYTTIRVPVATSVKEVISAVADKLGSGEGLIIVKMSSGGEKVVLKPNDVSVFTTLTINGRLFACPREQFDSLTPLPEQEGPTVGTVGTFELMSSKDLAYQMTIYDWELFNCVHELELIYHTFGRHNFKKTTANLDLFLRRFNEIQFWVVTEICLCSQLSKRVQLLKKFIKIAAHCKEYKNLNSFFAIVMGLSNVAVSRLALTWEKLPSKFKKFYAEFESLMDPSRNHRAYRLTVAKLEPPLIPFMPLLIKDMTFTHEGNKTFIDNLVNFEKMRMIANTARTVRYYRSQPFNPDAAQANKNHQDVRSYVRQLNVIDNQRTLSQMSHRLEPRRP

[3] = target: Rap guanine nucleotide exchange factor 4 (Homo sapiens) (UniProt Q8WZA2); assay: Confirmatory qHTS for antagonist of cAMP-regulated guanine nucleotide exchange factor 4 (EPAC2) (AID 1645885); also: nearly all actives have a fitted effect of over 25% in size; also: potency is read from the fitted curve at half-maximal effect; as to activity change, negative = inhibition: % is scaled to controls: 0 for no effect and ±100 for the full control effect
[4] = target: Rap guanine nucleotide exchange factor 3 (Homo sapiens) (UniProt O95398); assay: Counterscreen qHTS for agonist of cAMP-regulated guanine nucleotide exchange factor 3 (EPAC1) (AID 1645889); also: % of control where 0% means no effect; nearly all actives have a fitted effect of over 40% in size
Outline: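 Rap1B-BODIPY-GDP 250 nM + GDP 50 uM; cpds 7-pt, final 9.74 nM–152 uM (activator mode) or from 7.32 nM upwards (inhibitor mode); RT; FI 480/540 nm at 5 and 30 min, then ± cAMP, reread.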

[5] = target: Lysosomal acid glucosylceramidase (Homo sapiens) (UniProt P04062); assay: Glucocerebrosidase-p2 (AID 348; in the data active = potency below about 10 µM; also: potency is read from the fitted curve at half-maximal effect); conditions: purified GBA, blue fluorogenic substrate, 40 min
Sequence of Lysosomal acid glucosylceramidase (Homo sapiens) (P04062 whole entry, looked up): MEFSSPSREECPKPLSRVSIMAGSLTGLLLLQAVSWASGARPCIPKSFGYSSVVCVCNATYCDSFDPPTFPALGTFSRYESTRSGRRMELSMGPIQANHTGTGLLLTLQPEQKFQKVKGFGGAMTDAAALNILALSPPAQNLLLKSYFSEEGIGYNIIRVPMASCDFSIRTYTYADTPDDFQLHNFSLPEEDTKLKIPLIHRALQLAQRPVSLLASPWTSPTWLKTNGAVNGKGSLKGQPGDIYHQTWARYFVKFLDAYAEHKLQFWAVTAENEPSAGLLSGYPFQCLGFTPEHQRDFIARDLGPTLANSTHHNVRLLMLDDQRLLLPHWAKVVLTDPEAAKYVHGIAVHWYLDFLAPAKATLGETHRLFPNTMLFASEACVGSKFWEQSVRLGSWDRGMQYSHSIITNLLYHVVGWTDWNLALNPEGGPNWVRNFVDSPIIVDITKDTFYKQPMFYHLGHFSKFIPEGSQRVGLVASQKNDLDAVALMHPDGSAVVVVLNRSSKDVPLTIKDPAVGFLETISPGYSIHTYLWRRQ
Outline: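 Compounds titrated from 0.6 nM upwards against 0.2 nM enzyme in pH 5.9 citric acid/KH2PO4, taurocholate, tween-20; blue fluorogenic substrate 80 uM, 40 min room temperature, stopped and read Ex 365/Em 440 for AC50.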

[6] = AP1 Signaling Pathway (AID 357; active = well fitted curve in either direction with a large enough effect, not every such curve was filed as active;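 also: ME-180 reporter cells stimulated with EGF at its EC50 level; % is scaled to controls: 0 for no effect and ±100 for the full control effect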); conditions: ME-180 AP-1-bla reporter, EGF-induced, beta-lactamase ratio, 5 h; at 7.69 µM (top of the series) unless noted
Outline: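 In this screen, ME-180 cells in Opti-MEM with 0.5% dialyzed FBS received EC50 EGF and compound titrations for 5 h. AP-1 reporter beta-lactamase was detected via CCF4 ratio, giving AC50 for positive and negative modulators.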

[7] = target: Cytochrome P450 1A2 (Homo sapiens) (UniProt P05177); assay: p450-cyp1a2 (AID 410; calls by dose curve; also: potency is read from the fitted curve at half-maximal effect)
Sequence of Cytochrome P450 1A2 (Homo sapiens) (P05177 whole entry, looked up): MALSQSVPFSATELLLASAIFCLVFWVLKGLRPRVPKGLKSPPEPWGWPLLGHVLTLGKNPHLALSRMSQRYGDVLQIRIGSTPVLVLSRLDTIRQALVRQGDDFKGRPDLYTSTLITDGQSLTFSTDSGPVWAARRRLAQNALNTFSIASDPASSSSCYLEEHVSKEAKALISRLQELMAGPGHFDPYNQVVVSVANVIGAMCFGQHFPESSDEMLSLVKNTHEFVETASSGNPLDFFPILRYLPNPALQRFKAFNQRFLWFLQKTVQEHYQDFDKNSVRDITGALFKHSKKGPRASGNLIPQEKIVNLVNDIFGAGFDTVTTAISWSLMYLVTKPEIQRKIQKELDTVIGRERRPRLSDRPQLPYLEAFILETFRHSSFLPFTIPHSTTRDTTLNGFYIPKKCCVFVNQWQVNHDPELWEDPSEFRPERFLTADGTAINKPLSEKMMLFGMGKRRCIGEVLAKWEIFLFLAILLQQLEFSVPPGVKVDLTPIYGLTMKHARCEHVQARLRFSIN
Outline: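 Inhibition was calculated relative to 57 uM furafylline (full inhibition). The reaction used human CYP1A2 at 20nM with Luciferin-ME at its Km, 100uM, driven by an NADPH-regenerating system for 60 min at room temperature.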

[8] = Stat Signaling Pathway (AID 446; active = well fitted curve in either direction with a large enough effect, not every such curve was filed as active;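 also: ME-180 cervical cancer cells given 40 pM IL-6 alongside compound; SIE-controlled beta-lactamase reporter measured as 460/530 nm FRET emission ratio; % is scaled to controls: 0 for no effect and ±100 for the full control effect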)
Outline: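 ME-180 cells carrying a SIE-driven beta-lactamase reporter are stimulated with 40 pM IL-6 for 5 h at 37C in the presence of compound. The 460/530 nm FRET substrate ratio is read after 2.5 h at RT. Data are normalised to 300 pM IL-6 and to 125 nM JAK inhibitor controls.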

[9] = target: Glucocorticoid receptor (Homo sapiens) (UniProt P04150); assay: GR-EFC Redistribution (AID 451; calls by dose curve; also: potency is read from the fitted curve at half-maximal effect); conditions: CHO-K1 GR-EFC translocation, beta-gal luminescence, 2 h
Sequence of Glucocorticoid receptor (Homo sapiens) (P04150 whole entry, looked up, the tested form may be a part): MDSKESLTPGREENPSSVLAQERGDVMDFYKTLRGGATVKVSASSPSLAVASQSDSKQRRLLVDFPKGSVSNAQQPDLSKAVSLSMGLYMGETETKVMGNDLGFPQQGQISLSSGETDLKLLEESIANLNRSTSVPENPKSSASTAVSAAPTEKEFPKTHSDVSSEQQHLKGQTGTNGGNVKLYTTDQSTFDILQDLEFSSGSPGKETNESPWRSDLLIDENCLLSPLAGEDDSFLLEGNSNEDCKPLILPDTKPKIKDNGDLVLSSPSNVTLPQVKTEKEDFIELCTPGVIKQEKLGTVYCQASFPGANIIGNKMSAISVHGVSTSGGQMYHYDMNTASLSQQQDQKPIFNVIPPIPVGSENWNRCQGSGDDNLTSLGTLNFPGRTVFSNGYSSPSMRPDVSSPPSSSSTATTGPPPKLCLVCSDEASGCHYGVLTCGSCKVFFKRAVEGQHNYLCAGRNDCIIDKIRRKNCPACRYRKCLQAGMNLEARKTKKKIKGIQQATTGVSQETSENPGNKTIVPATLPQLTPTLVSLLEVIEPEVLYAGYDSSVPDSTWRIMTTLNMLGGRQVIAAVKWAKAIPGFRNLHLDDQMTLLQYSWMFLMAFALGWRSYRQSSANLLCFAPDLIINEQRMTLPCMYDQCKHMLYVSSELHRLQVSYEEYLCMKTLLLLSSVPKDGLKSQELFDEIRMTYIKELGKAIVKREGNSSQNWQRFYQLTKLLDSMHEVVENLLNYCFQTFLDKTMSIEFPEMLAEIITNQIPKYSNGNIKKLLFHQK
Outline: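 Translocation of GR-ED fusion to nuclear EA restores b-gal, read by luminescence after 1 h room-temperature detection. Engineered CHO-K1 biosensor cells, 1,000/well, exposed 2 h at 37 C to titrations up to 46 uM final.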

[10] = target: Mitogen-activated protein kinase 10 (Mus musculus) (UniProt Q61831); assay: JNK3 AlphaScreen Assay (AID 530; active = well fitted curve in either direction with a large enough effect, not every such curve was filed as active;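 also: kinase came from lysate of stimulated human HepG2 cells; signal reports phosphorylation of biotinylated GST-cJun 1-79 at Ser73 with 10 µM ATP; % is scaled to controls: 0 for no effect and ±100 for the full control effect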)
Outline: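 Room-temperature AlphaScreen kinase assay; pre-activated HepG2 lysate as JNK3 source, biotin-GST-cJun(1-79) substrate, 10 uM ATP, compound 15 min preincubation.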

[11] = target: 3',5'-cyclic-AMP phosphodiesterase 4B (Homo sapiens) (UniProt Q07343); assay: qHTS Assay for Inhibitors of PDE-IV (AID 607; active = well fitted activation curve with a large enough effect in the main read-out, with a control signal flat, not every such curve was filed as active; also: % of control where 0% means no effect)
Sequence of 3',5'-cyclic-AMP phosphodiesterase 4B (Homo sapiens) (Q07343 whole entry, looked up): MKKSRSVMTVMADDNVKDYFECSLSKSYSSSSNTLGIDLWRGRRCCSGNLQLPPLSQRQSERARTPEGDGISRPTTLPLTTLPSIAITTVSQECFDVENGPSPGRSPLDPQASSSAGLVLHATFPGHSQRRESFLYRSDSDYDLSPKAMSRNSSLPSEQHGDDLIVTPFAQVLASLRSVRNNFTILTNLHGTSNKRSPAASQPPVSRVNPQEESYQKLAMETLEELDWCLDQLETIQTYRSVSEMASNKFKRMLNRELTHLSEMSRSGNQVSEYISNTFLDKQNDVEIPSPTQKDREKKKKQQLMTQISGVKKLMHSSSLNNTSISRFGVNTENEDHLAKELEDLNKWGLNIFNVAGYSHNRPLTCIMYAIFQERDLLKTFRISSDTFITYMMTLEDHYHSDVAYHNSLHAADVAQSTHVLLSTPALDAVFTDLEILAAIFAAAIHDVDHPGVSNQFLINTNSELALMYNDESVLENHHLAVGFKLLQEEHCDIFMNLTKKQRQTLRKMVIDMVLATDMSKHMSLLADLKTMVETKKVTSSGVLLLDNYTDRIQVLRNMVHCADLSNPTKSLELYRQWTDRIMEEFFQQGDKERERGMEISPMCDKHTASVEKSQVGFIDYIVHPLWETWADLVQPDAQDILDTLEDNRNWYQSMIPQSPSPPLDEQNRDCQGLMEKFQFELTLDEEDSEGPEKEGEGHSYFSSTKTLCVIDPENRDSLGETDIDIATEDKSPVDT
Outline: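 HEK293 ACTOne cells with CNG channel (1000/well), endogenous PDE4; membrane potential dye, compounds up to 22.9 uM final. Fluorescence Ex 535/Em 590; RO 20-1724 (100 uM final) as reference.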

[12] = target: Cytochrome P450 3A4 (Homo sapiens) (UniProt P08684); assay: qHTS Assay for Activators of Cytochrome P450 3A4 (AID 885); also: nearly all actives have a fitted effect of over 65% in size
Sequence of Cytochrome P450 3A4 (Homo sapiens) (P08684 whole entry, looked up): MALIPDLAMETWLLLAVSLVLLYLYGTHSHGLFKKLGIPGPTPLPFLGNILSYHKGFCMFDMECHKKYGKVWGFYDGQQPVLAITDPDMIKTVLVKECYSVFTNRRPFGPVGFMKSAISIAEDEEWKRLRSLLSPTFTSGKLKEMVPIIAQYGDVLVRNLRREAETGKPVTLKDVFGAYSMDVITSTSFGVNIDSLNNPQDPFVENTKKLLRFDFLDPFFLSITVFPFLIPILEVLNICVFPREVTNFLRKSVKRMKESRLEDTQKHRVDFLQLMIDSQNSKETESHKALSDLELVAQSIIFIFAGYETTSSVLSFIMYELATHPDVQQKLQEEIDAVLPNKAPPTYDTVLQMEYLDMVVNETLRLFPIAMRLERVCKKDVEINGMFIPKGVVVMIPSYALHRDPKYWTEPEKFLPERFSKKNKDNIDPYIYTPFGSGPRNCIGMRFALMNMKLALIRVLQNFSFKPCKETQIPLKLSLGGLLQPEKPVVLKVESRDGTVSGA
Outline: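 Human CYP3A4 (20 nM) with Luciferin-PPXE at 25 uM (its KM) in 200 mM KPO4; 10 min compound preincubation, then NADPH regeneration and 60 min reaction at RT. Luciferin read by luminescence; normalized to 57 uM ketoconazole full inhibition.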

CCN(Cc1ccccc1)S(=O)(=O)c1cc2c3c(c1)CCN3C(=O)CC2
inactive: Potency [1] | activation [2] 0.922% [at 17.1 µM, percent relative to cAMP agonist control] | Potency [3] | activation [4] -5.83% [at 30.8 µM]

COc1cccc(S(=O)(=O)Nc2ccc3c(c2)[C@@H]2C[C@@H](CC(=O)NCc4ccc(Cl)cc4)O[C@@H](CO)[C@@H]2O3)c1
inactive: Potency [1] | Potency [2] | Potency [3] | Potency [4]

Cc1cc(C)c(OCC(=O)N(Cc2ccco2)Cc2ccco2)c(C)c1
inactive: Potency [1] | Potency [2] | Potency [3] | Potency [4]

Oc1ccccc1CNc1ccc(OC(F)(F)F)cc1
inactive: Potency [1] | Potency [2] | Potency [3] | Potency [4]

CC(C)(C)c1ccc(C(=O)N2CCCC(c3nc4c(nnn4Cc4cccc(F)c4)c(=O)[nH]3)C2)cc1 (centres undefined)
inactive: Potency [1] | Potency [2] | outcome [3] inactive [at 12.7 µM] | Potency [4]

O=C(NCc1ccc(OC(F)(F)F)cc1)C1CC(c2ccccc2C(F)(F)F)=NO1 (centres undefined)
inactive: Potency [1] | activation [2] 4.05% [at 17.1 µM, percent relative to cAMP agonist control] | Potency [3] | activation [4] 3.19% [at 30.8 µM]

Cc1cccc(N2C(=O)C(O)=C(C(=O)c3cccs3)C2c2cccc(Oc3ccccc3)c2)n1 (centres undefined)
inactive: Potency [1] | Potency [2] | Potency [3] | Potency [4]

Cc1occc1C(=O)N/N=C/C1=C(N2CCOCC2)C(=C/c2ccc(Cl)cc2Cl)/CC1
inactive: Potency [1] | Potency [2] | Potency [3] | Potency [4]

CCOC(=O)c1nc(C)nc(Sc2n[nH]c(-c3cc(Cl)cc(Cl)c3)n2)c1C
inactive: Potency [1] | activation [2] 2.66% [at 17.1 µM, percent relative to cAMP agonist control] | Potency [3] | activation [4] 19.4% [at 30.8 µM]

COc1cc(/C=C(\C#N)C(=O)Nc2ccccc2C(=O)O)cc(Cl)c1OC
inactive: Potency [1] | Potency [2] | Potency [3] | Potency [4]

COC(=O)c1ccccc1NC(=S)NC(=O)c1ccc(C)cc1
inactive: Potency [1] | activation [2] 2.96% [at 17.1 µM, percent relative to cAMP agonist control] | Potency [3] | activation [4] 7.2% [at 30.8 µM]

CC(C)(C)c1ccc(S(=O)(=O)NC(=O)C2(C)CCN2C(=O)Cc2ccc(-c3ccccc3)cc2)cc1 (centres undefined)
inactive: Potency [1] | activation [2] -4.75% [at 17.1 µM, percent relative to cAMP agonist control] | Potency [3] | activation [4] 6.27% [at 30.8 µM]

Cc1ccc(C)c(S(=O)(=O)N2CCN(C(=O)/C=C/c3ccco3)CC2)c1
inactive: Potency [1] | Potency [2] | Potency [3] | Potency [4]

CCCc1[nH]c2ccc(C(=O)OC)cc2c1CCC
active: Potency [3] 19 µM
inactive: Potency [1] | Potency [2] | Potency [4]

Cc1cc(-c2ccc(/C=N/n3cnnc3)o2)ccc1Cl
inactive: Potency [1] | Potency [2] | Potency [3] | Potency [4]

CCCCCC(=O)N1c2ccccc2C(C)(c2ccccc2)CC1(C)C (centres undefined)
inactive: Potency [1] | Potency [2] | Potency [3] | Potency [4]

O=C(Nc1ccccc1N1CCCCC1)c1cnccn1
inactive: Potency [1] | activation [2] 0% [at 17.1 µM, percent relative to cAMP agonist control] | Potency [3] | activation [4] 21.6% [at 30.8 µM]

O=Nc1c(O)n(Cc2cccc(C(F)(F)F)c2)c2ccccc12
active: Potency [3] 47.8 µM
inactive: Potency [1] | Potency [2] | Potency [4]

O=C(c1cc(C(F)(F)F)cc(C(F)(F)F)c1)N1CCC2(CCCN(c3ncccn3)C2)CC1
active: Potency [7] 31.6 µM | Potency [3] 44.1 µM
inactive: Potency [5] > 11.4 µM | activity change, negative = inhibition [6] -18.2% | outcome [8] | Potency [9] > 46 µM | Potency [10] | Potency [11] | outcome [12] | Potency [1] | Potency [2]

O=C(CSc1nnc(-c2cccs2)n1Cc1ccco1)Nc1ccc2c(c1)OCO2
inactive: Potency [1] | Potency [2] | Potency [3] | Potency [4]

C=CC(C)N1C(=O)S/C(=C\c2ccc(N3CCOCC3)cc2C)C1=O (centres undefined)
active: Potency [3] 84.9 µM
inactive: Potency [1] | Potency [2] | Potency [4]

C[C@H](CO)N1C[C@H](C)[C@@H](CN(C)Cc2ccc(Cl)c(Cl)c2)Oc2c(NC(=O)CCC(F)(F)F)cccc2C1=O
inactive: Potency [1] | Potency [2] | Potency [4]
active: Potency [3] 19 µM

O=C(O)c1cc(NN=Nc2cccc([N+](=O)[O-])c2)cc([N+](=O)[O-])c1
inactive: Potency [1] | activation [2] 1.11% [at 17.1 µM, percent relative to cAMP agonist control] | Potency [3] | activation [4] 8.61% [at 30.8 µM]
